# A selection: hits, their analogues and other compounds. The true share with any hit is near 7.3%.
# FMDV antiviral = High Throughput Screening for Foot and Mouth Disease Virus Antivirals; hit rate 1.2% among 410,000; AID 1159524, 2015; Potency, µM (titrated, usually from 57.9 µM), inactives show at the highest dose activity change, negative = inhibition, actives largely listed as inhibitors; FMDV antiviral cell-based qHTS; calls by dose curve; tested in HEK293T cells; further: read-out not given here; potency means the concentration at half of the fitted maximal effect; nearly all actives have a fitted effect of over 45% in size
# HCV inh = qHTS Assay for Inhibitors of Hepatitis C Virus (HCV); hit rate 3.4% among 340,000; AID 651820, 2012; Huh7.5.1 HCVcc-Cre infection, luciferase reporter, 44 h; Potency, µM (series often up to 41.8 µM), for inactives: at the highest dose activity change, negative = inhibition, hits mostly inhibitors; active means well fitted inhibition curve with a large enough effect; inconclusive means small, poorly fitted or top-dose-only effect, or another doubt; inactive means no such curve, though single readings can be large or run the other way; further: potency means the concentration at half of the fitted maximal effect
#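 1,000 cells/well; 4 h culture; + compound; + HCVcc-Cre (~0.5 moi); 44 h; luciferase substrate, RT 15 min; read 15 sec.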
# HCMV antiviral = qHTS Assay for inhibitors of the human cytomegalovirus (HCMV); activity change, negative = inhibition, % at 57.5 µM; hit rate 4.5% among 410,000; HFF cells, HCMV-luciferase reporter, 72 h; stronger effect = lower value; in the data active means activity change below about -60%; inconclusive means no clear call, values can overlap the other calls; inactive means above about -39%
#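 HFF cells seeded 16 h at 37C, treated with compounds, infected with luciferase-reporter HCMV at MOI 1 PFU/cell; luciferase read at 72 h post infection, normalized to buffer-only and Salinomycin controls.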
# VACV Venus inh = qHTS for Stage-Specific Inhibitors of Vaccinia Orthopoxvirus: Venus Reporter Primary qHTS | Vaccinia virus Venus reporter expression, fluorescence | hit rate 0.46% among 330,000 | Potency, µM (top dose mostly 36.5 µM), inactives show at the top dose activity change, negative = inhibition, most hits filed as inhibitors | AID 720580, 2013; calls by dose curve; tested in A549 cells; further: potency means the concentration at half of the fitted maximal effect; nearly all actives have a fitted effect of over 30% in size
# Vaccinia mCherry = qHTS for Stage-Specific Inhibitors of Vaccinia Orthopoxvirus: mCherry Reporter Primary qHTS; Vaccinia virus mCherry reporter infection, fluorescence; Potency, µM (highest dose often 36.5 µM), inactives show at the top dose activity change, negative = inhibition, hits mostly inhibitors; hit rate 0.63% among 310,000; AID 720579, 2013; calls by dose curve; tested in A549 cells; further: potency means the concentration at half of the fitted maximal effect; nearly all actives have a fitted effect of over 35% in size
# An asterisk follows results filed as active; i = inactive; ? = inconclusive; . = no result given; [ ] = another dose, or the depositor's remark. On the % scale 0 is the no-effect control and ±100 the full control effect.
SMILES,FMDV antiviral,HCV inh,HCMV antiviral,VACV Venus inh,Vaccinia mCherry
CC(=O)c1c(C)n(-c2ccccc2)c2ccc(O)cc12,-29%,?,-64*,.,.
COc1ccc2nc(NC(=O)c3nc(S(=O)(=O)Cc4ccccc4F)ncc3Cl)sc2c1,?,.,-88*,1%,-7%
COC1=C(OC)C(=O)c2ccccc2C1=O,.,.,.,-13%,-16%
CC#CC(=O)N[C@H]1CC[C@@]23CCCN2C(=O)CCC[C@H]3[C@H]1Cc1ccccc1,.,.,-14,.,.
CCCCN(CC)CCOc1cccc2ccccc12,40µM*,.,.,?,?
Cc1cc2c(cc1C)N[C@]1(C[C@H]3CCCC(=O)N4CC[C@@H](C1)[C@@H]34)C(=NC1CCCCC1)N2,.,.,.,-13%,-16%
CN(C(=O)c1cccc(NC(=O)Cc2ccc(NC(=O)C3CCCN(C(=O)CCc4ccccc4)C3)cc2)c1)C1CCC1 (configuration not stated),18µM*,-7%[8.37 µM],-32,?,?
CCOC(=O)c1c(NC(=O)CS(=O)(=O)c2ccc(C)cc2)sc2c1CCC(C)C2 (configuration not stated),-8%,.,0,-9%,i
O=C(Nc1ccc(S(=O)(=O)C(F)F)cc1)c1ccc2c(=O)n3c(nc2c1)CCC3,?,?,-32,-13%,-8%
Oc1ccccc1-c1cc(C(F)(F)C(F)F)nc(-c2ccccc2)n1,0%,?,-12,.,.
COCCNC(=S)N/N=C(\C)c1ccc(Cl)s1,0%,?,-29,-24%,8.9µM*
Nc1cc(-c2cccc(F)c2)nn1S(=O)(=O)c1cccc2nsnc12,-2%,-3%,-101*,?,i
Cc1ccc(NC(=O)NC2CCCCCCC2)cc1C,12%,5%,-84*,.,.
CCN1CCN(Cc2ccc(NC(=O)c3cc(NC(=O)C(=O)c4c[nH]c5ccccc45)cc(OC)c3)cc2C(F)(F)F)CC1,?,-16%[8.37 µM],-101*,10µM*,?
COc1ccc(NC(=O)CC2C(=O)N(c3cccc(OC)c3)C(=O)N2CCC2=CCCCC2)cc1 (configuration not stated),-21%,.,-9,-13%,-11%
CCn1c(C(=O)N2CCC(C(=O)N3CCN(c4cc(C)ccc4C)CC3)CC2)cc2sccc21,?,.,-30,-25%,-5%
CCOc1cc(/C=C2\C(=O)ON=C2C)ccc1OCc1ccccc1,28µM*,-3%,-76*,-5%,-14%
O=C(Nc1cccn(Cc2c(Cl)cccc2Cl)c1=O)c1ccccc1Cl,?,?,-31,.,.
N=C1S/C(=C\c2ccco2)C(=O)N1c1ccc2c(c1)OCO2,12%,?,?,-5%,-13%
C=CCNc1nc(Cl)nc(Nc2cc(Cl)ccc2OC)n1,-12%,-15%,-28,-4%,-14%
Cc1cncn1CCc1nc2c3ccccc3nc(SCC(=O)Nc3ccc(F)cc3)n2n1,-11%,.,-5,10%,-2%
O=S(=O)(c1ccccc1)N1CCN(Cc2ccccc2)CC1,-11%,12%,-5,-13%,3%
CCOc1cc2c(cc1OCC)-n1cccc1C(c1ccc(C(C)C)cc1)NC2 (configuration not stated),?,?,-68*,-12%,?
CCN(CC)C(=O)C1CCCN(C(=O)Nc2ccc3nsnc3c2)C1 (configuration not stated),3%,32µM*,0,-18%,.
CCCN1CCN(CCCNC(=O)C(CC)n2nc(C)c3sc4ccccc4c3c2=O)CC1 (configuration not stated),-3%,?,?,?,-26%
SMILES,FMDV antiviral,HCV inh,HCMV antiviral,VACV Venus inh,Vaccinia mCherry
CN1CCN(c2ccccc2NC(=O)c2ccc(-c3ccc(Cl)cc3Cl)o2)CC1,?,10µM*,-39,.,.
Cc1ccc(NC(=O)C(C)Sc2nnc(C)n2CC2CCCO2)cc1 (configuration not stated),-8%,11%,-71*,17%,-3%
COc1cc(NC(=O)c2cccs2)c(C(=O)OCC(=O)c2cc(C)n(-c3ccc(F)cc3)c2C)cc1OC,?,-14%,-22,-6%,-1%
Cc1cccc(-c2nc(CSc3nncn4c3cc3oc(C)cc34)c(C)o2)c1,6%,.,-6,-3%,-7%
COc1ccc(OC)c(/C=C/c2c([N+](=O)[O-])c(=O)n(C)c(=O)n2C)c1,-23%,-7%,-5,-19%,-25%
Cc1ccc2nc(NC(=O)C3CCN(S(=O)(=O)c4cccc5nsnc45)CC3)sc2c1,?,?,-85*,0%,-9%
CCOc1ccc(N(CC)S(=O)(=O)N2CCCC(C(=O)NCCc3ccccc3OC)C2)cc1 (configuration not stated),?,.,-28,-10%,-6%
Cn1c(O)c(N=NC(=S)Nc2ccccc2F)c2cc(S(=O)(=O)N3CCOCC3)ccc21,?,?,-63*,-2%,-9%
COc1ccc(/C=N/NC(=O)CCn2cnc(-c3ccccc3)c2-c2ccccc2)cc1,?,9%,-83*,.,.
O=C1c2cccc(O)c2C(=O)c2c(O)cc(CO)cc21,-15%,3%,.,27%,32%
CCOc1ccccc1NC(=O)c1cc2cc(C)ccc2n1C,-8%,.,23,-21%,-27%
C=C(C)COc1ccc(-c2n[nH]c(C)c2-c2ccc(OC)c(OC)c2)c(O)c1,?,13µM*,-84*,?,?
COc1ccc(CNC(=O)c2sc3nc4n(c(=O)c3c2C)CCCCC4)cc1,22µM*,.,16,-6%,1%
O=C(CNC(=O)c1ccc(S(=O)(=O)N2CCCC2)cc1)N/N=C/c1ccccc1Cl,?,?,-63*,-15%,-16%
CC(=O)Nc1ccc(NC(=O)COc2ccc(-c3ccc(C#N)cc3)cc2)cc1,-12%,0%,21,-4%,-16%
C#CCSc1nc(-c2cccs2)ccc1C#N,?,4.5µM*,-21,-18%,.
CC(=O)c1ccc(Sc2nnnn2-c2ccccc2)c([N+](=O)[O-])c1,32µM*,?,-67*,-3%,-5%
COc1ccc(C(CNC(=O)c2cccc(S(=O)(=O)Nc3ccccc3OC)c2)N2CCCCC2)cc1 (configuration not stated),-19%,?,-99*,-18%,-8%
Cc1c(Cl)cccc1Nc1nc(N)nc(CSCCO)n1,-8%,17%,19,18%,16%
O=S(=O)(NCC(Nc1ccc(Cl)cc1)c1ccccc1)c1ccccc1 (configuration not stated),-4%,?,-35,?,?
O=C1C(=O)N(C(C(=O)NCc2ccccc2)C2CCCC2)c2ccccc21 (configuration not stated),.,.,-9,.,.
CC(=O)N1CCc2c(sc3c2c(=O)n(Cc2ccccc2)c(=O)n3Cc2ccccc2Cl)C1,?,.,1,-22%,-30%
CCOc1ccc2nc(NC(=O)Nc3ccccc3)sc2c1,1%,?,64,-12%,-11%
CCN(c1ccccc1)S(=O)(=O)c1ccc(Cl)c(NC(=O)CSc2n[nH]c(N)n2)c1,-29%,?,-67*,-22%,-8%
Cc1ccc(NC(=O)c2cc(Cl)ccc2[N+](=O)[O-])cc1C,0%,?,-73*,9%,?
COc1ccc(C(NC(=O)COc2ccc(C#N)cc2)c2ccc(OC)cc2)cc1,.,.,.,6%,33%
CCc1ccccc1NC(=O)CN(C)C(=O)Cn1ncc(Cl)c(Cl)c1=O,35µM*,2.8µM*,-99*,?,?
